The values that follow come from PubChem BioAssay (Tox21).

Inconclusive results are not listed. The source holds several records for some structures; these can differ, active in one and inactive in another. Calls of active or inactive are those of the source. Unless noted, the call rests on the fitted dose curve.

A short description of test [1]: Nuclear factor erythroid 2-related factor 2/antioxidant responsive element (Nrf2/ARE) small molecule agonists: qHTS cell viability counter screen in human keratinocytes (AID 1919968; active means well fitted curve in the direction sought with a large enough effect in the repeat runs; an effect the other way counts as inactive or inconclusive; further: nearly all actives have a fitted effect of over 55% in size). Summed up:
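Fluorescence read-out from CellTiter-Fluor after 1 h at 37 C. Wells held HaCaT-derived ARE-luciferase reporter cells (1,500/well) treated 23 h with DMSO-dissolved compounds. Run in the same wells as the luciferase agonist read.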

The nature of test [2]: Nuclear factor erythroid 2-related factor 2/antioxidant responsive element (Nrf2/ARE) small molecule agonists: luciferase reporter gene qHTS assay in human keratinocytes (AID 1919969). Further: nearly all actives have a fitted effect of over 35% in size. Further: potency means the concentration at half of the fitted maximal effect.
Test [3] concerns the target Gonadotropin-releasing hormone receptor (Homo sapiens) (UniProt P30968). The test can be described thus: Human gonadotropin-releasing hormone receptor (GnRHR) small molecule agonists, calcium flux assay in GnRHR-HEK293 cells (AID 1920063). Further: nearly all actives have a fitted effect of over 35% in size. Summed up:
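Calcium-dye fluorescence, Ex/Em=480/540, recorded every 1 sec over 3 min after compound addition to GnRHR-HEK293 cells. Cells had been seeded 18 hours earlier and dye-loaded for 1 hour at 37 C. Fifteen concentrations, triplicates.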

Test [4] concerns the target KiSS-1 receptor (Homo sapiens) (UniProt Q969F8). The test can be described thus: Human kisspeptin (KISS1R) small molecule agonists, calcium flux assay in KISS1R-HEK293 cells (AID 1920064; active means well fitted curve in the direction sought with a large enough effect in the repeat runs; an effect the other way counts as inactive or inconclusive). A digest of the protocol: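 Calcium flux read-out: kinetic fluorescence at Ex/Em=480/540, 1 s intervals over 3 min, after pin-tool compound addition to dye-loaded KISS1R-HEK293 cells. Fifteen concentrations, triplicates.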

The nature of test [5]: G protein-coupled receptor (GPCR) small molecule agonists, calcium flux assay: HEK293 wild type cell line counter screen (AID 1920065). Summed up: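 Agonist mode; 18 h seeding at 37 C, 1 h dye load at 37 C; compounds pinned from DMSO, ATP as positive control; kinetic fluorescence 480/540 nm, 3 min, 1 s reads; 15 concentrations, triplicate.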
Test [6] is described as follows: p53 small molecule agonists, cell-based qHTS assay with human liver microsomes: qHTS cell viability counter screen (AID 1963579). Further: nearly all actives have a fitted effect of over 45% in size. Summed up:
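In this multiplexed counter screen, the reporter plates were subsequently treated with CellTiter-Glo so that cell viability, reflected by luminescence, could be recorded for p53RE-bla cells dosed 16 h with compounds under microsomal activation (HLM and NADPH).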

A short description of test [7]: p53 small molecule agonists, cell-based qHTS assay with rat liver microsomes: qHTS cell viability counter screen (AID 1963580). Further: nearly all actives have a fitted effect of over 45% in size. A digest of the protocol:
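After the beta-lactamase ratio was read, CellTiter-Glo was added to the same wells and luminescence measured at 30 min; cells had been treated 16 h at 37 C with compounds, rat liver microsomes and NADPH (0.5 mg/mL final each).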

The nature of test [8]: p53 small molecule agonists, cell-based qHTS assay: qHTS cell viability counter screen (AID 1963581). Further: nearly all actives have a fitted effect of over 45% in size. Summed up:
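Cytotoxicity read-out: ATP-based luminescence (CellTiter-Glo, 30 min RT) measured in the same wells as the p53 reporter assay, HCT-116 p53RE-bla cells, 16 h compound exposure at 37 C.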

The nature of test [9]: p53 small molecule agonists, cell-based qHTS assay (AID 1963582; active means well fitted activation curve with a large enough effect in the signal ratio in the repeat runs, not every such curve was filed as active; the % refers to the signal ratio). Summed up:
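Fluorescence intensity read-out of a beta-lactamase reporter under a p53 response element. Cells were exposed to DMSO-dissolved compounds for 16 h at 37 C, then developed with FRET substrate for 2 h at RT.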

For test [10], the target named is 5-hydroxytryptamine receptor 2A (Homo sapiens) (UniProt P28223). The test can be described thus: 5-hydroxytryptamine receptor 2A (HTR2A) small molecule antagonists, cell-based qHTS assay (AID 1963586). Further: nearly all actives have a fitted effect of over 45% in size. Summed up: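 CHO cells stably expressing human HTR2A were plated for 18 h at 37 C, then loaded with calcium dye for 1 h. Compounds were preincubated 5 min at room temperature before DOI (4 nM solution) was added. Kinetic fluorescence was read for 3 min.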

Test [11] has the same target. The test can be described thus: 5-hydroxytryptamine receptor 2A (HTR2A) small molecule agonists, cell-based qHTS assay (AID 1963587). Further: nearly all actives have a fitted effect of over 30% in size. A digest of the protocol: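 CHO cells stably expressing human HTR2A, plated 18 h, loaded with calcium dye 1 h at 37 C. Agonist mode: compounds added and intracellular calcium fluorescence recorded kinetically for 2 min at 1 sec intervals.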

Test [12] concerns the target Muscarinic acetylcholine receptor M1 (Homo sapiens) (UniProt P11229). The test can be described thus: Cholinergic receptor muscarinic 1 (CHRM1) small molecule antagonists, cell-based qHTS assay (AID 1963588). Further: nearly all actives have a fitted effect of over 40% in size. A digest of the protocol:
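Compounds were tested at 15 concentrations in three independent runs. Dye-loaded CHRM1-CHO cells were exposed 5 min at room temperature before stimulation by acetylcholine added at 50nM. Intracellular calcium was read kinetically on FDSS for 3 min.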

For test [13] the target is unchanged. The test can be described thus: Cholinergic receptor muscarinic 1 (CHRM1) small molecule agonists, cell-based qHTS assay (AID 1963589). Further: nearly all actives have a fitted effect of over 35% in size. A digest of the protocol:
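Calcium flux read-out: kinetic fluorescence at 1 sec intervals after pin-tool compound addition to dye-loaded CHRM1-CHO cells (human M1). Agonist mode; 15 concentrations tested in triplicate independent runs.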

Test [14] can be described thus: cAMP Responsive Elements (CRE) small molecule agonists, cell-based qHTS assay (AID 1963590). A digest of the protocol: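 Beta-lactamase reporter readout: LiveBLAzer B/G FRET substrate, 2 h at room temperature, added after 3 h compound treatment of CRE-bla HEK 293T cells at 37 C/5% CO2.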
Test [15] in a line: cAMP Responsive Elements (CRE) small molecule antagonists, cell-based qHTS assay (AID 1963591; active means well fitted inhibition curve with a large enough effect in the signal ratio in the repeat runs, not every such curve was filed as active; the % refers to the signal ratio). A digest of the protocol: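 HEK293T CRE-bla; 18 h preincubation; compound pin-transfer; NKH477 0.25 uM final, 3 h, 37 C; LiveBLAzer FRET substrate 2 h RT.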
In test [16] the target is Beta-2 adrenergic receptor (Homo sapiens) (UniProt P07550). The test can be described thus: Adrenergic beta2 receptor (ADRB2) small molecule antagonists, cell-based qHTS assay (AID 1963592). Further: series mostly up to about 92 µM; nearly all actives have a fitted effect of over 50% in size. Summed up: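 Assay format: CHO-ADRB2 cells, 18-20hr seeding at 37C/5% CO2, then compound plus 1nM isoproterenol agonist mix for 0.5hr RT. Homogeneous time-resolved fluorescence cAMP detection after 1hr, expressed as 665/615 nm ratio.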

The target is the same in test [17]. The test can be described thus: Adrenergic beta2 receptor (ADRB2) small molecule agonists, cell-based qHTS assay (AID 1963593).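 Further: CHO cells stably overexpressing human ADRB2.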 Summed up: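 CHO cells stably over-expressing ADRB2 were plated overnight at 37C, then dosed with compounds plus a stimulation mix containing 100uM IBMX and 25uM Ro-20-1724 for 0.5hr at room temperature. cAMP was measured by HTRF competition, 1hr.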

The target of test [18] is D(2) dopamine receptor (Homo sapiens) (UniProt P14416). The test can be described thus: Dopamine D2 receptor (DRD2) small molecule agonists, cell-based qHTS assay (AID 1963594). Further: nearly all actives have a fitted effect of over 35% in size. A digest of the protocol:
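HEK293 cells stably expressing human DRD2, pre-treated with PDE inhibitor Ro20-1724 (0.1 mM final) and compound 10 min at room temperature, then stimulated with NKH477 (200nM […]) for 30 min. cAMP read by HTRF (665/620 nm).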

Test [19] shares this target. The test can be described thus: Dopamine D2 receptor (DRD2) small molecule antagonists, cell-based qHTS assay (AID 1963595; active means well fitted inhibition curve with a large enough effect in the signal ratio in the repeat runs, with a control signal flat; the % refers to the signal ratio). A digest of the protocol: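 HTRF cAMP read-out at 665 and 620 nm emission (340 nm excitation). Antagonist mode: compounds were tested against 12 nM quinpirole in DRD2-HEK293 cells, with 200 nM NKH477 raising cAMP and 0.1 mM Ro20-1724 blocking its breakdown.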

Test [20] in a line: p53 small molecule agonists, cell-based qHTS assay with human liver microsomes (AID 1963577).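 Further: p53 response element beta-lactamase reporter cells with liver microsomes plus NADPH.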 Summed up: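 16 h, 37 C exposure of p53RE-bla cells to compounds with human liver microsomes and NADPH (0.5 mg/mL final each); detection via LiveBLAzer mixture, 2 h dark at room temperature.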

Chain of KiSS-1 receptor (Homo sapiens) (Q969F8 whole entry, looked up): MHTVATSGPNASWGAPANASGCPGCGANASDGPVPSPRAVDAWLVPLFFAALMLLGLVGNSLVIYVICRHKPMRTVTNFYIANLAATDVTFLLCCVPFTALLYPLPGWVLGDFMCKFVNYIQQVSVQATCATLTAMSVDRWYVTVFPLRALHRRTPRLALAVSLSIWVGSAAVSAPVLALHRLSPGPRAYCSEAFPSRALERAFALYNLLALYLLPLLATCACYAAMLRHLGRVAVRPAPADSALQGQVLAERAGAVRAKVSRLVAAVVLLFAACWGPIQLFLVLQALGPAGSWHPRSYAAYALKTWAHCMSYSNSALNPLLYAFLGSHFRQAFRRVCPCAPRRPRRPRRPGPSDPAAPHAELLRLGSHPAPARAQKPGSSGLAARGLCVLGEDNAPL
Chain of D(2) dopamine receptor (Homo sapiens) (P14416 whole entry, looked up): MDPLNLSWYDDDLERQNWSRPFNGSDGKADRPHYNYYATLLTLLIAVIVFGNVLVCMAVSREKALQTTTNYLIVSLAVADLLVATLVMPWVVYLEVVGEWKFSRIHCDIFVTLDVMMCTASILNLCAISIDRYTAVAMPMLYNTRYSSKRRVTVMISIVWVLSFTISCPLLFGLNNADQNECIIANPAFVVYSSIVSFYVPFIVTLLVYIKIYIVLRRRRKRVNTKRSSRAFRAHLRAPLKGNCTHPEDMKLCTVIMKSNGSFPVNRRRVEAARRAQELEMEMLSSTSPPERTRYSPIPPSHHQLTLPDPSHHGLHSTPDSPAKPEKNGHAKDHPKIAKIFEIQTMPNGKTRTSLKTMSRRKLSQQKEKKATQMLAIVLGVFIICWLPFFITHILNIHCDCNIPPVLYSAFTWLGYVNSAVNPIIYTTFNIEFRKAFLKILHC
Chain of 5-hydroxytryptamine receptor 2A (Homo sapiens) (P28223 whole entry, looked up): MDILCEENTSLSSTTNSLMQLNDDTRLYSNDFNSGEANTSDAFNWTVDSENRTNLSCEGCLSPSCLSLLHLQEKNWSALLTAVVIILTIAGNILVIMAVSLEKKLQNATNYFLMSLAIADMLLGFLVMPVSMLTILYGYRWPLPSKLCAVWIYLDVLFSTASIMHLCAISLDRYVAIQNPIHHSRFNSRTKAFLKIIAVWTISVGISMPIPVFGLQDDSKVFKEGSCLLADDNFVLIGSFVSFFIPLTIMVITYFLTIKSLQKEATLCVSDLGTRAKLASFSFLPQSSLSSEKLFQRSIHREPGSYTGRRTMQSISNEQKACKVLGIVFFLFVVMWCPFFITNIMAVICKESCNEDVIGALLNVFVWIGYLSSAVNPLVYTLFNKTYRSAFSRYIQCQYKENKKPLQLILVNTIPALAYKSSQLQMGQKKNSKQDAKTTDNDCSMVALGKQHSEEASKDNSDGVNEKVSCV
Chain of Gonadotropin-releasing hormone receptor (Homo sapiens) (P30968 whole entry, looked up): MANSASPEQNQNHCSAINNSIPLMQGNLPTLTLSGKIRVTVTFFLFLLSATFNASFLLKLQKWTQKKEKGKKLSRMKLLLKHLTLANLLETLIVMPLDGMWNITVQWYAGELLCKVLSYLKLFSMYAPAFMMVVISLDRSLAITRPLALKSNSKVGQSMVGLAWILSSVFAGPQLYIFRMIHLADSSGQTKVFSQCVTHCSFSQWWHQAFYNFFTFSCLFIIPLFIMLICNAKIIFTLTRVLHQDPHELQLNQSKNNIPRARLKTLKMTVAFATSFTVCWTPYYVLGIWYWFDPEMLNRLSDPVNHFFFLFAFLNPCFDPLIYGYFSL
Chain of Muscarinic acetylcholine receptor M1 (Homo sapiens) (P11229 whole entry, looked up): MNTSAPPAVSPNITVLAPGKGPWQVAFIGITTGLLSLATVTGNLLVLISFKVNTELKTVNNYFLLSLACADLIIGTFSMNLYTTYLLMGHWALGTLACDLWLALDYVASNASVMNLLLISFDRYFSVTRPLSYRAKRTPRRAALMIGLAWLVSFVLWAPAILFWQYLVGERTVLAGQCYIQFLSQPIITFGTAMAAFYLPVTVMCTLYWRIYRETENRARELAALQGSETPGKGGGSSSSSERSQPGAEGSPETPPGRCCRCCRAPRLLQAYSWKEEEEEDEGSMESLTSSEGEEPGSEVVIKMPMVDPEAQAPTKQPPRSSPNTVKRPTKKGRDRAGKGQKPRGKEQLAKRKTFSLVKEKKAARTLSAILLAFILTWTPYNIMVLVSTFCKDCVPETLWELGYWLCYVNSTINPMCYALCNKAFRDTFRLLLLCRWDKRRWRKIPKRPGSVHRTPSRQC
Chain of Beta-2 adrenergic receptor (Homo sapiens) (P07550 whole entry, looked up): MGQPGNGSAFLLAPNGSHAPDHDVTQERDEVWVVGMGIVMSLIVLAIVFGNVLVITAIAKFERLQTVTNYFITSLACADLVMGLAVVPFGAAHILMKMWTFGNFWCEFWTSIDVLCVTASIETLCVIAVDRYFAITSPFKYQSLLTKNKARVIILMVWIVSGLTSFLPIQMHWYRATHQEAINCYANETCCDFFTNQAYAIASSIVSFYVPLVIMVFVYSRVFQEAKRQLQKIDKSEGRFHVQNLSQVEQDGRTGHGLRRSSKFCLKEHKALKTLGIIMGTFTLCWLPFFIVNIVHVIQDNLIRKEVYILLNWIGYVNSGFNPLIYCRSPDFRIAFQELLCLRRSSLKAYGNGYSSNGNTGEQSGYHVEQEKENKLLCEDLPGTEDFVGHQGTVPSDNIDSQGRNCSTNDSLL

With `CCCCOCCOCCSC#N`, the Potency entry in test [1], in [2], in test [3], in test [4], in test [5] and in test [6] was “inactive” each time. The Potency result in test [7], in [8], in test [9], in [10], in test [11] and in [12] was “inactive” in each case. The Potency entry in test [13], in test [14], in test [15], in [16], in test [17] and in test [18] was “inactive” each time. Also, the Potency result in test [19] was “inactive”.

Regarding `CC(C)(C)NC(=O)[C@H]1CC[C@H]2[C@@H]3CC[C@H]4NC(=O)C=C[C@]4(C)[C@H]3CC[C@]12C`, the Potency result in test [1], in test [2], in [3], in [4], in [5] and in test [6] was “inactive” in each case. Moreover, the Potency result in test [7], in test [16], in test [17], in [18] and in test [19] was “inactive” in each case.

`CCc1ccc(CCOc2ccc(CC3SC(=O)NC3=O)cc2)nc1` (configuration not stated): the Potency result in test [1], in test [3], in test [4], in test [5], in [20] and in test [6] was “inactive” in each case. Moreover, the Potency result in test [8], in test [9], in test [16], in test [17] and in test [19] was “inactive” in each case. The Potency in [2] is 27.3 µM (active) and inactive.

Consider `CC(=O)c1ccccc1`, for which the Potency entry in test [1], in test [2], in [3], in test [4], in test [5] and in test [6] was “inactive” throughout. Moreover, the Potency result in test [7], in test [8], in test [9], in [10], in test [11] and in test [12] was “inactive” throughout. Moreover, the Potency result in test [13], in [14], in test [15], in test [16], in test [18] and in test [19] was “inactive” each time.

On to `COC(=O)c1ccccc1`, for which the Potency entry in test [1], in test [2], in test [3], in test [4], in test [5] and in [6] was “inactive” in each case. In addition, the Potency result in test [8], in test [9], in test [10], in test [12], in test [13] and in [14] was “inactive” in each case. In addition, the Potency result in test [15], in test [16], in [17], in test [18] and in test [19] was “inactive” each time.

Regarding `CCCOC(=O)c1cc(O)c(O)c(O)c1`, the Potency entry in [1], in test [2], in test [3], in test [4], in test [5] and in test [20] was “inactive” in each case. The Potency result in test [7], in [10], in [11], in test [12], in test [13] and in [15] was “inactive” each time. The Potency result in test [16], in [17], in test [18] and in [19] was “inactive” each time.

On to `Nc1ccc(O)c(C(=O)O)c1`, for which the Potency entry in [1], in [2], in test [3], in test [4], in test [5] and in [6] was “inactive” throughout. In addition, the Potency result in test [7], in test [8], in [9], in test [10], in [11] and in [12] was “inactive” in each case. Besides, the Potency result in [13], in test [14], in [15] and in test [16] was “inactive” throughout.

Regarding `CC(=O)O[C@]1(C(C)=O)CC[C@H]2[C@@H]3C[C@H](C)C4=CC(=O)CC[C@]4(C)[C@H]3CC[C@@]21C`, the Potency result in test [1], in test [2], in [3], in test [4], in test [5] and in test [6] was “inactive” each time. In addition, the Potency result in test [7], in test [8], in [9], in [16], in [17] and in test [18] was “inactive” throughout. Also, the Potency result in [19] is “inactive”.
